Assay results as given in PubChem BioAssay AID1030 (National Center for Advancing Translational Sciences (NCATS), 2008).
Out of some 220,000 compounds screened, about 16,000 (7.3%) were called active. About 25% were inconclusive and are not listed. The entries come from a sample that favours actives as a whole. Entries that show only a call come without a potency. A number with no mark means an inactive call. Calls follow the shape of the dose curve; as a rule, active = well fitted inhibition curve with a large enough effect (not every such curve was filed as active); inconclusive = small, poorly fitted or top-dose-only effect, or another doubt; inactive = no such curve, though single readings can be large or run the other way.

target: Aldehyde dehydrogenase 1A1 (Homo sapiens) (UniProt P00352); experiment: qHTS Assay for Inhibitors of Aldehyde Dehydrogenase 1 (ALDH1A1); conditions: Purified ALDH1A1, NADH fluorescence, propionaldehyde substrate; series mostly up to 75.3 µM
Potency is read from the fitted curve at half-maximal effect.

Sequence of Aldehyde dehydrogenase 1A1 (Homo sapiens) (P00352 whole entry, looked up): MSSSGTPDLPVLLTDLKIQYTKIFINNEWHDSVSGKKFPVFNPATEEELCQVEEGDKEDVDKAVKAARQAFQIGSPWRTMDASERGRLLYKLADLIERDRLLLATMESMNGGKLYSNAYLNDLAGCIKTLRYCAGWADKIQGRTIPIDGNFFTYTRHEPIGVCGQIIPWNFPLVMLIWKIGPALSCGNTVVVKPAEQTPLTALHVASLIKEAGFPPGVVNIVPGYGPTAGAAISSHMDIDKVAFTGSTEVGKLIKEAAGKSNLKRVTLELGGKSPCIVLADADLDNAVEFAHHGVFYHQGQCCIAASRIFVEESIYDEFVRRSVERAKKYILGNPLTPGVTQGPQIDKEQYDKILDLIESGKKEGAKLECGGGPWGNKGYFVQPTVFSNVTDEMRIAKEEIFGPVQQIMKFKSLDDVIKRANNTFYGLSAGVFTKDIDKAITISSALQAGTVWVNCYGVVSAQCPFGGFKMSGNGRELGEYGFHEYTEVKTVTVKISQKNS

Compound	Potency	activity, negative = inhibition
CCNC(=O)CC1C(=O)N(c2ccc(F)cc2)C(=O)N1CCc1sccc1C (stereo unspecified)	inactive	–
O=[N+]([O-])c1ccccc1NCc1ccc(Cl)cc1	inactive	–
C=C(C)c1cccc(C(C)(C)NC(=O)NCCN(CC)CC)c1	inactive	–
O=c1c(-c2ccccc2)cnc2n1CCS2	inactive	–
COc1ccc(C(=O)COC(=O)c2ccc3ccccc3n2)cc1	17.8 µM (active)	–
COC(=O)c1ccc(NC(=O)Nc2ccc(C)cc2)cc1	inactive	–
O=C(NCc1ccccn1)c1cc(Br)ccc1Cl	inactive	–
O=C(Nc1ccc(N2CCOCC2)cc1)c1ccc(-c2ccccc2[N+](=O)[O-])o1	inactive	–
CCc1nnc(NS(=O)(=O)c2ccc(NC(=S)NC(=O)c3cccs3)cc2)s1	25.1 µM (active)	–
FC(F)(F)c1cc(-c2ccco2)nc(N2CCOCC2)n1	inactive	–
Cc1ccc(CCNC(=O)C2CCN(S(=O)(=O)N3CCCC3)CC2)cc1	12.6 µM (active)	–
CSCCC(NC(=O)c1ccc(=O)n(C)n1)c1nc2ccccc2[nH]1 (stereo unspecified)	inactive	–
CC1CCC(C(C)C)C(=O)/C1=C\c1ccc(NC(=O)CCC(=O)O)cc1 (stereo unspecified)	inactive	–
O=C(Nc1ccccc1C(=O)N1CCOCC1)c1ccc(CSc2ccccc2)cc1	inactive	–
O=C(O)/C=C/C(=O)Nc1ccc(F)cc1F	25.1 µM (active)	–
Cc1ccc(N2C(=O)CC(Sc3ncn[nH]3)C2=O)cc1 (stereo unspecified)	11.2 µM (active)	–
COc1ccc(C(=O)Nc2cccc(S(C)(=O)=O)c2)cc1	inactive	–
CN1CC(c2ccccc2)C2(COc3ccccc3C2=O)C12C(=O)Nc1ccccc12 (stereo unspecified)	7.94 µM (active)	–
CC(/C=C/C1(O)C(C)CC(=O)CC1(C)C)OC1OC(CO)C(O)C(O)C1O (stereo unspecified)	inactive	–
COc1cc(NC(=O)CN(C)S(=O)(=O)c2ccc3nc(C)sc3c2)cc(OC)c1	inactive	–
COc1ccc(CCCc2nnc(SCc3nc4ccccc4c(=O)[nH]3)n2C)cc1	inactive	–
O=C(CCl)NNc1cccc(Cl)n1	10 µM (active)	–

Compound	Potency	activity, negative = inhibition
CC(C)(C)c1cc(P(=O)(c2ccccc2)c2ccccc2)ccc1O	inactive	–
Cc1ccc(C(CC(=O)O)Nc2nc(N3CCCCC3)nc(N3CCCCC3)n2)cc1 (stereo unspecified)	25.1 µM (active)	–
O=C(Nc1ccc(N2CCN(C(=O)c3ccccc3)CC2)c(Cl)c1)c1cccnc1	inactive	–
CC(=O)c1cc(C#N)c(N2CC(C)OC(C)C2)nc1C (stereo unspecified)	inactive	–
CCN(CC(=O)Nc1ccc2c(c1)OCCO2)Cc1cc(=O)oc2cc(C)c(C)cc12	10 µM (active)	–
NS(=O)(=O)c1ccc(CCNC(=O)CCCn2c(SCC(=O)N3CCCC3)nc3ccsc3c2=O)cc1	inactive	–
O=C(Nc1cccc(OCC(=O)N2CCOCC2)c1)C1CCCCC1	inactive	–
Cc1cc(C(=O)NNS(=O)(=O)c2ccccc2C(F)(F)F)nn1C(C)(C)C	inactive	–
Cc1ccc(NC(=O)Nc2ccccc2)c(Br)c1	inactive	–
COC(=O)C1=C(C(=O)OC)[C@@H]2N(C)c3ccccc3[C@@]23C[C@@H](C(=O)OC)N(C(=O)c2ccco2)C3=N1	–	11.6% [at 13.5 µM]
Cc1cc(C)nc(NNC2=CC(=O)CC(C)(C)C2)n1	25.1 µM (active)	–
COc1ccc(CCNC(=O)COC(=O)Cc2cc(OC)c(OC)c(OC)c2)cc1	inactive	–
NC(=O)N1CCc2ccccc21	inactive	–
Cc1ccc(Cl)c(NC(=O)CN2CCN(C=O)CC2)c1	inactive	–
COC(=O)C1=C(C(=O)c2ccc(C)cc2)C(c2ccccc2)n2nnnc2N1 (stereo unspecified)	7.08 µM (active)	–
COc1ccc(CCN=C2SCC(=O)N2Cc2ccccc2)cc1OC	inactive	–
C/C=C/c1ccc(OCC(O)CN2CCCCCCC2)c(OC)c1 (stereo unspecified)	inactive	–
CCCCCc1ccc(-c2ccc(OCC)cc2)nc1	inactive	–
CCn1cc(C(=O)NCc2ccc3c(c2)OCO3)c2cc(OC)c(OC)cc2c1=O	inactive	–
Cc1cccc(N2CCN(C(c3ccccc3)c3nnnn3CC3CCCO3)CC2)c1C (stereo unspecified)	inactive	–
CC(=O)N1N=C(c2ccccc2)OC1c1cccnc1 (stereo unspecified)	inactive	–
O=C(c1cccc([N+](=O)[O-])c1)N1CCN(C(=O)c2ccco2)CC1	inactive	–

Compound	Potency	activity, negative = inhibition
Cc1c(CCOC(=O)c2cc([N+](=O)[O-])ccc2Cl)sc[n+]1CCCCS(=O)(=O)[O-]	inactive	–
COC(=O)C(C(=O)OC)C1c2ccccc2C=C(C2CC2)N1C(=O)OC (stereo unspecified)	inactive	–
Cc1cc2nc(C)n(CCCNC(=O)Nc3ccccc3)c2cc1C	inactive	–
COc1ccc(C(=O)NC(=S)Nc2ccc(N3CCCC3)cc2)cc1OC	3.55 µM (active)	–
COC(=O)Nc1sc2nc(C)cc(C)c2c1-n1cccc1	inactive	–
COc1cccc(/C=C2\SC(=N)N(c3ccc(F)cc3)C2=O)c1	inactive	–
N/C(=N\OC(=O)c1ccc2c(c1)OCO2)c1ccc(Br)cc1	inactive	–
CC1CN(S(=O)(=O)c2ccc(C(=O)NN3CCN(C)CC3)cc2)CC(C)O1 (stereo unspecified)	inactive	–
CCCCCc1nnc(NC(=O)c2ccc(=O)n(C)n2)s1	inactive	–
COC(=O)c1cc(C)sc1NC(=O)CC1Nc2ccccc2NC1=O (stereo unspecified)	inactive	–
O=C(CSc1ccccn1)Nc1nc2c(ccc3ccccc32)s1	inactive	–
CC(=O)c1ccccc1NC(=O)CC1(CC(=O)O)CCCCC1	inactive	–
Cc1cccc(N2CCN(c3ccc(C(N)=O)cc3[N+](=O)[O-])CC2)c1C	inactive	–
CC(C)N(Cc1nc(-c2ccc3c(c2)OCO3)no1)CC1CCC(=O)N1 (stereo unspecified)	inactive	–
CCSc1nnc(NC(=O)Cc2ccccc2OC)s1	inactive	–
CC(=O)c1cc(C#N)c(SCC(=O)Nc2nccs2)nc1C	inactive	–
O=C(Nc1ccc(Cl)c(Cl)c1)N1CC=C(c2ccccc2)CC1	inactive	–
CCCCn1nc(C(=O)OCC(=O)Nc2sccc2C(N)=O)c2ccccc2c1=O	inactive	–
CCOC(=O)CCCNC(=O)COC(=O)c1cc(Br)c(Br)s1	inactive	–
Cc1ccc(/C=C/C(=O)Nc2cc(S(=O)(=O)N3CCCCCC3)ccc2OCC(F)(F)F)o1	28.2 µM (active)	–
CSc1ccc(CNCCN2CCOCC2)cc1	inactive	–
Cc1ccc(NC(=O)CNCc2ccccn2)cc1S(=O)(=O)N(C)C	inactive	–

Compound	Potency	activity, negative = inhibition
Cc1[nH]c2ccccc2c1SCC(=O)Nc1nccs1	inactive	–
CCOC(=O)c1ccc(NC2Nc3cc(C)nn3S2)cc1 (stereo unspecified)	12.6 µM (active)	–
Cc1ccc(N=C2NC(=O)/C(=C/C=C/c3ccco3)S2)cc1C	7.94 µM (active)	–
N#Cc1c(-c2ccc(F)cc2)nc(-c2ccccc2)[nH]c1=O	inactive	–
O=C(Nn1c(-c2ccccc2)nc2ccccc2c1=O)c1ccc([N+](=O)[O-])cc1	inactive	–
Cc1ccc(/C=N/NC(=O)CNC(=O)COc2ccccc2)o1	inactive	–
O=C(CC1NCCc2ccccc21)Nc1cccc(Cl)c1 (stereo unspecified)	inactive	–
COc1cccc(N(Cc2nnc3n2CCCCC3)C(=O)Nc2ccccc2F)c1	inactive	–
COc1ccccc1N1CCN(C(=O)C(=O)N/N=C/c2ccccc2F)CC1	inactive	–
COc1ccc(C(=O)NC(=S)NNC(=O)CCc2ccccc2)cc1	25.1 µM (active)	–
C[C@H]1Cc2c(COc3ccccc3)nc3c(c2CO1)CN(C(=O)Nc1cccc(C#N)c1)CC3	–	-13.5% [at 13.5 µM]
O=C1CC(c2ccccc2)CC(O)=C1C=NCCN1CCOCC1 (stereo unspecified)	inactive	–
CN1C(=O)C(CC(=O)Nc2ccccc2)S/C1=N/c1nccs1 (stereo unspecified)	inactive	–
CSCCC(NC(=O)c1cc([N+](=O)[O-])cc([N+](=O)[O-])c1)c1nc2ccccc2[nH]1 (stereo unspecified)	inactive	–
CCCCN1C(=O)/C(=C(/C#N)C(N)=O)c2ccccc21	7.08 µM (active)	–
O=C(Nn1cnc2ccccc2c1=O)c1ccccc1	inactive	–
CC(=O)Nc1sc2c(c1C(c1cccc(F)c1)N1CCN(CCO)CC1)CCCC2 (stereo unspecified)	inactive	–
CCN(CC)CCNC(=O)C1c2ccccc2C(=O)N(C)C1c1cn(C)c2ccccc12 (stereo unspecified)	inactive	–
C=CCn1c(=S)sc2c(=O)[nH]c(C)nc21	inactive	–
CCC(C(=O)NCc1ccc(OC)cc1)n1nc(C)n2c(cc3occc32)c1=O (stereo unspecified)	inactive	–
CCCC(=O)Nc1nnc(-c2ccccc2)o1	inactive	–
Cc1nn(-c2ccccc2)c2c1C(c1ccc(F)cc1)C(C#N)=C(N)O2 (stereo unspecified)	3.55 µM (active)	–

Compound	Potency	activity, negative = inhibition
CCn1c(-c2ccncc2)n[nH]c1=S	inactive	–
CN(NC(=O)C1CC(=O)N(c2ccccc2)C1)C1=NS(=O)(=O)c2ccccc21 (stereo unspecified)	inactive	–
CC(C)(C)NC(=O)C(=O)NN=C1CCCCCCC1	inactive	–
C=CCOC(=O)C1=C[C@@H](c2ccccc2)C[C@@H](OCc2ccc(CO)cc2)O1	10 µM (active)	–
COc1ccc([N+](=O)[O-])cc1NC(=O)C(C)OC(=O)C1c2ccccc2Oc2ccccc21 (stereo unspecified)	inactive	–
O=C(N/N=C/c1ccc([N+](=O)[O-])cc1)c1c[nH]c2ccccc12	inactive	–
Cc1c(CCO)sc[n+]1CC(=O)OC12CC3CC(CC(C3)C1)C2	inactive	–
O=C(/C=C/c1cn(-c2ccccc2)nc1-c1ccc2c(c1)OCCO2)NCCCN1CCOCC1	inactive	–
O=C(Nc1nc(-c2cccnc2)cs1)c1ccccc1F	inactive	–
CN1CCN(/N=C/c2ccc(C#N)cc2)CC1	inactive	–
COC(=O)c1ccc2c(=O)n(CC3CCCO3)c(=S)[nH]c2c1 (stereo unspecified)	1.78 µM (active)	–
C(=N\N1CCN(c2ccccn2)CC1)/C1=C(N2CCOCC2)C(=C/c2ccccc2)/CC1	8.91 µM (active)	–
O=C(CC(=O)N/N=C\c1ccc(F)cc1)NCCc1ccccc1	inactive	–
O=C(CSc1nnc2ccc(-c3ccncc3)nn12)N1CCCCC1	inactive	–
CCc1ccc(NC(=O)C(=O)N/N=C(\C)CC(=O)NCCOC)cc1	inactive	–
COCc1c(C(=O)OCc2c(C)noc2C)oc2ccccc12	inactive	–
Cn1cnc(C(F)(F)F)c1-c1ccc([N+](=O)[O-])cc1	inactive	–
CCCCC(=O)Nc1ccc2c(c1)OCCO2	inactive	–
